In the supplement of paper PMC11006884:
The full data set covers some 6,500 targets. This sample favours those with a hit. About 2% of all pairs of compound and target were hits. Unmarked numbers belong to inactive results.

compound: COC(=O)C#Cc1ccccc1 [methyl 3-phenylpropiolate]; experiment: log2 ratio of iodoacetamide-alkyne labeling of the cysteine site, DMSO over compound (competition); higher = stronger covalent engagement of the cysteine by the compound, active = 1 or more; conditions: 500 µM; treatment time 1 h; system: HEK293T cell lysate
Summary of the method: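 Three replicates, each with duplicate channels, were prepared from HEK293T lysate (2 mg/mL) treated with vehicle or electrophile at 500 µM for 1 h at ambient temperature. Iodoacetamide alkyne was then applied for 1 h, and samples were clicked to sCIP-TMT reagents, pooled, trypsin-digested overnight at 37 °C, enriched on streptavidin, acid-eluted and analysed on Orbitrap Eclipse LC-MS/MS with FAIMS, with FragPipe quantification. The log2 competition ratio per cysteine is the mean control-channel divided by the mean compound-channel reporter intensity. Cysteines quantified in only one replicate were left out.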

Chain of UniProt Q9Y230 (Q9Y230 whole entry): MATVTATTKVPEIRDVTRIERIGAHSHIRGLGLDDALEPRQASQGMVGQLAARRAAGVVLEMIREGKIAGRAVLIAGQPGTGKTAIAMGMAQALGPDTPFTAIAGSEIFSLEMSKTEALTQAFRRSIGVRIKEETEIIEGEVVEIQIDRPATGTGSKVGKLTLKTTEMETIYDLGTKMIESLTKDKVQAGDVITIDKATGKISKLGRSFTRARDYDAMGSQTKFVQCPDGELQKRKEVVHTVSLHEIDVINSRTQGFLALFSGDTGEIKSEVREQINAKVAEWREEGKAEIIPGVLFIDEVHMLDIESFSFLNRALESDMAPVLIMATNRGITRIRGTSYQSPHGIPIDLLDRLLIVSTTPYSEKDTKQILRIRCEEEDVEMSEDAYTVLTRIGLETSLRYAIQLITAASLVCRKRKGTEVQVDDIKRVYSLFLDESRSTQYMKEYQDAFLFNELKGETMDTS
Chain of UniProt Q9UNE7 (Q9UNE7 whole entry, looked up): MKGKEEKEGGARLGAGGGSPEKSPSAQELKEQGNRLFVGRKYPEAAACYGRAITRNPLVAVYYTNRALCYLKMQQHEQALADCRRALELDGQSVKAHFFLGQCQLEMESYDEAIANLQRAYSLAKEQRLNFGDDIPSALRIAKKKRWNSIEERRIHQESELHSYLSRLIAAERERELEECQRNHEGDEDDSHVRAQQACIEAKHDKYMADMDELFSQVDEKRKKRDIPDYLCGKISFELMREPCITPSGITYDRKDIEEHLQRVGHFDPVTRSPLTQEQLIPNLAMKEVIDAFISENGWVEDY
Chain of UniProt Q9NXC5 (Q9NXC5 whole entry): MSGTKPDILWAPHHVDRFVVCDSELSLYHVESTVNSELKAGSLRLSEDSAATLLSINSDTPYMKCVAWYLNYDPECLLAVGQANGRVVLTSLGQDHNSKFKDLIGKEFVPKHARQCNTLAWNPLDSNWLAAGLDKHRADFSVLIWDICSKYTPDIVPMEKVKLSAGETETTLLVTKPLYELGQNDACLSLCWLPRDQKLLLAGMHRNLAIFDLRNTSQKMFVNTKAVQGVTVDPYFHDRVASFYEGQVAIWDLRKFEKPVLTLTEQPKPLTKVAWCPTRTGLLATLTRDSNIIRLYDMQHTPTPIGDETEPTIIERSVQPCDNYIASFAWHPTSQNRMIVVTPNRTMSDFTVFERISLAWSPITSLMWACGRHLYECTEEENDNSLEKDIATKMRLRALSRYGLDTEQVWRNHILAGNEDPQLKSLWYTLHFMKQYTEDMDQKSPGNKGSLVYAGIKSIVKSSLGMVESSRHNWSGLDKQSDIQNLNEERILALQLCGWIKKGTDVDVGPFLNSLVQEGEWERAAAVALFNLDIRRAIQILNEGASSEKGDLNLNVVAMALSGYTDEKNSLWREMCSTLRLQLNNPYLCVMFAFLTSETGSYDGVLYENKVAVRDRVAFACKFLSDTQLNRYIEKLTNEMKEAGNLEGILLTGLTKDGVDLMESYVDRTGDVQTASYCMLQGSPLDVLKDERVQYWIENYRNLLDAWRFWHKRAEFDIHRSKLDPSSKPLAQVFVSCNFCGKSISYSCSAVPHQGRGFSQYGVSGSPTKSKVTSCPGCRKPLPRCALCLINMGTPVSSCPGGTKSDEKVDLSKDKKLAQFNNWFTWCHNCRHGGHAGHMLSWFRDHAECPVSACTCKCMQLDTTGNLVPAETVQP
Chain of UniProt Q9UNF1 (Q9UNF1 whole entry): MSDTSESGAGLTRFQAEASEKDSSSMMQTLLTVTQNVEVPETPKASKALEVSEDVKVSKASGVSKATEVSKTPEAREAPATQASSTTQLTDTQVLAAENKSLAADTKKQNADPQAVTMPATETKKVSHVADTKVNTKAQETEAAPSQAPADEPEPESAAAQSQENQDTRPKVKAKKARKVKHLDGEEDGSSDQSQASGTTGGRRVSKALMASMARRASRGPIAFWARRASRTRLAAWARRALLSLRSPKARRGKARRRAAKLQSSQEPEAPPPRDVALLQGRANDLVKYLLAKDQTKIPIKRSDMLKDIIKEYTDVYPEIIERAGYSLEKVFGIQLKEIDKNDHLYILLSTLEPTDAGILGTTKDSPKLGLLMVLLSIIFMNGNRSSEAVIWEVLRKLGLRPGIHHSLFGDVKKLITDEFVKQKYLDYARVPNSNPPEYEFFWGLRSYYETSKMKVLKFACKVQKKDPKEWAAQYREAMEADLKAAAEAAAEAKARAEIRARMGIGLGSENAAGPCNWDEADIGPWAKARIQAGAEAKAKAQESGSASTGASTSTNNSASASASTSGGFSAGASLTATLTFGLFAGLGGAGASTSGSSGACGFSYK
Chain of UniProt Q9UNK0 (Q9UNK0 whole entry): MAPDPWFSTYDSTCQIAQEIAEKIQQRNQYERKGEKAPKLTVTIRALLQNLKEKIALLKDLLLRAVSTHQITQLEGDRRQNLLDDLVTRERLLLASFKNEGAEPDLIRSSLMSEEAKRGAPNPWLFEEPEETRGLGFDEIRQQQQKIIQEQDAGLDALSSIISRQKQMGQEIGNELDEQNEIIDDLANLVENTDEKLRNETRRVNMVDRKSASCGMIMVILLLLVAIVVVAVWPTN
Chain of UniProt Q9Y6R4 (Q9Y6R4 whole entry, looked up): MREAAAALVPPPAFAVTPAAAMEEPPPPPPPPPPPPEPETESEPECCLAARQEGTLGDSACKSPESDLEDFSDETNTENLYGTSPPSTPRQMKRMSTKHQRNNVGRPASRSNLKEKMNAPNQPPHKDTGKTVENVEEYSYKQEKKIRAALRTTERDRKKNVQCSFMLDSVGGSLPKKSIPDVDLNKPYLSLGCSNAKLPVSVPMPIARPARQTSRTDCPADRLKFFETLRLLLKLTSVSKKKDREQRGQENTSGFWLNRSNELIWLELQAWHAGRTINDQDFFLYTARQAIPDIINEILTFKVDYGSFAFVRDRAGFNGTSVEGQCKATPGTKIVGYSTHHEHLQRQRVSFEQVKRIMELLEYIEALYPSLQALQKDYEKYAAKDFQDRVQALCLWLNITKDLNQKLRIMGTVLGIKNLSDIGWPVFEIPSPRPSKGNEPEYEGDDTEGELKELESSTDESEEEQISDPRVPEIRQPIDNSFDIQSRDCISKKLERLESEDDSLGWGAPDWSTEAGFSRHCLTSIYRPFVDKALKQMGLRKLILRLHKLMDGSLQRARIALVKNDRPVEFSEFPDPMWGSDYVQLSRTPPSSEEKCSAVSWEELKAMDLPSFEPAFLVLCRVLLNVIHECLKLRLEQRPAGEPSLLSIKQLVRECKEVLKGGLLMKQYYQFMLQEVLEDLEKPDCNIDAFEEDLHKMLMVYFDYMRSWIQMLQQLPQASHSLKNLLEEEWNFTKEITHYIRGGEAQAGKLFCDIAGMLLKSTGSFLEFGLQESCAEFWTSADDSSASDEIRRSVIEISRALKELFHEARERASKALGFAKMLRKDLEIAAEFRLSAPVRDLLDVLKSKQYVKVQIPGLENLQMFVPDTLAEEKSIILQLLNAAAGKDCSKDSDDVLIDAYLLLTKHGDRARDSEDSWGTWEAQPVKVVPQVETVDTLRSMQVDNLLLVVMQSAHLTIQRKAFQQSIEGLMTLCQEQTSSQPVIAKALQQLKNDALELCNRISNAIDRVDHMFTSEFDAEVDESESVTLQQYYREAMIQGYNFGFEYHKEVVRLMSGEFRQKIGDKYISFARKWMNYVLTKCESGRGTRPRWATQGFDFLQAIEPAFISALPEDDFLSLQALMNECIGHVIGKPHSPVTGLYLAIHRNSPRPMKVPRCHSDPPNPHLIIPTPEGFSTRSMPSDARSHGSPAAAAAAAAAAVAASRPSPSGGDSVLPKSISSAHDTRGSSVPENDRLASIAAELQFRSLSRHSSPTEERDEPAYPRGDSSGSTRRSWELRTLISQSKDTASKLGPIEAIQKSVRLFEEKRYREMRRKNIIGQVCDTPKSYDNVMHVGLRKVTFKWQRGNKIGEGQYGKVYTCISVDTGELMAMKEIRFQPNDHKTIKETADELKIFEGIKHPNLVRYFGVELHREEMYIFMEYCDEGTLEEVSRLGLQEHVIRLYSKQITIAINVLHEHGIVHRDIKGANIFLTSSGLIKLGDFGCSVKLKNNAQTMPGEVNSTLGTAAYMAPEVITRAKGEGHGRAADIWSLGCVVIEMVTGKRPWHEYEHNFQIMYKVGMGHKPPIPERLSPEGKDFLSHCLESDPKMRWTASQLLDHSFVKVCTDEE
Chain of UniProt Q9Y2R4 (Q9Y2R4 whole entry): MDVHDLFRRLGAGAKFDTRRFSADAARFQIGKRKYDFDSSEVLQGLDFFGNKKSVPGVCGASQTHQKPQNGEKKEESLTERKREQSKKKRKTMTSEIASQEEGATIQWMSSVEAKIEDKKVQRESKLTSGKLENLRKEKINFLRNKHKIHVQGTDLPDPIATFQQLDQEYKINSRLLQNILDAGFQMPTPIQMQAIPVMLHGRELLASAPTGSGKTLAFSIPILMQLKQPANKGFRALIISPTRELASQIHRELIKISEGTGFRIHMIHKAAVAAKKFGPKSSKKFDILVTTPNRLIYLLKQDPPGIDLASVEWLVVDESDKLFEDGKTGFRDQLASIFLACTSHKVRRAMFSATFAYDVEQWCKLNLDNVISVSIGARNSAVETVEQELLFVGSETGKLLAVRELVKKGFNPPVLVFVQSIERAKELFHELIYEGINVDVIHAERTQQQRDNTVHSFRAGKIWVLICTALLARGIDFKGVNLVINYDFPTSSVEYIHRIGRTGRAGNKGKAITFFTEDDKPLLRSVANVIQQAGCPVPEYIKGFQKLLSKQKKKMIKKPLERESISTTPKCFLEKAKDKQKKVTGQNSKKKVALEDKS
Chain of UniProt Q9Y3F4 (Q9Y3F4 whole entry, looked up): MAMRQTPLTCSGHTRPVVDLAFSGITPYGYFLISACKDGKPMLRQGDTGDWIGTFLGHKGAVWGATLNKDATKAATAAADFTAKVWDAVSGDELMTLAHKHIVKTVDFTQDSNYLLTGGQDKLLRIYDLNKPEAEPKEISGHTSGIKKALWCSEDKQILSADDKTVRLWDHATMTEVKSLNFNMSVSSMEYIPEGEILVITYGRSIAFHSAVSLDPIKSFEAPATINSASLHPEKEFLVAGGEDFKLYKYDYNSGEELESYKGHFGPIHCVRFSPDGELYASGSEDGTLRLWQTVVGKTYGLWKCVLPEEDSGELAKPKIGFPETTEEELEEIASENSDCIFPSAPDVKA

Target | log2 ratio of iodoacetamide-alkyne labeling
FAM120A C531 (UniProt Q9NZB2) | 1.68 (active)
GPHN C419 (UniProt Q9NQX3) | 0.38
UniProt Q9UK61_C429 | 0.233
EPS15L1 C470 (UniProt Q9UBC2) | 0.13
STX8 C14 (UniProt Q9UNK0) | -0.148
UPF2 C1107 (UniProt Q9HAU5) | 0.18
STUB1 C199 (UniProt Q9UNE7) | 0.493
ALG5 C194 (UniProt Q9Y673) | 0.233
MAGED2 C516 (UniProt Q9UNF1) | 0.293
MAP3K4 C163 (UniProt Q9Y6R4) | 0.0336
MIOS C321 (UniProt Q9NXC5) | 0.126
UniProt Q9Y3B4_C83 | 0.2
UNC45A C420 (UniProt Q9H3U1) | 0.56
TNKS1BP1 C1337 (UniProt Q9C0C2) | 1.01 (active)
ACAT2 C360 (UniProt Q9BWD1) | -0.0247
DAXX C338 (UniProt Q9UER7) | 0.306
DDA1 C25 (UniProt Q9BW61) | 0.36
LARS C573 (UniProt Q9P2J5) | 0.342
PPME1 C386 (UniProt Q9Y570) | 1.48 (active)
XPO4 C1149 (UniProt Q9C0E2) | 0.048

Target | log2 ratio of iodoacetamide-alkyne labeling
C11orf68 C222 (UniProt Q9H3H3) | 0.528
IKBKG C347 (UniProt Q9Y6K9) | 0.397
FAM120C C14 (UniProt Q9NX05) | 0.327
DDX20 C524 (UniProt Q9UHI6) | 0.6
UniProt Q9NV64_C29 | 1.11 (active)
NDRG3 C290 (UniProt Q9UGV2) | -0.105
RUVBL2 C227 (UniProt Q9Y230) | 0.198
UniProt Q9Y678_C129 | 0.51
UniProt Q9BYG3_C269 | 0.771
UniProt Q9BYV8_C171 | 0.361
POLDIP2 C143 (UniProt Q9Y2S7) | 0.786
STRAP C305 (UniProt Q9Y3F4) | 0.0837
FARSB C195 (UniProt Q9NSD9) | 0.621
NFU1 C210 (UniProt Q9UMS0) | 1.06 (active)
ASF1B C178 (UniProt Q9NVP2) | 1.22 (active)
ITSN2 C1194 (UniProt Q9NZM3) | -0.296
RDH14 C97 (UniProt Q9HBH5) | 0.228
CPSF2 C765 (UniProt Q9P2I0) | 1.01 (active)
MLXIP C738 (UniProt Q9HAP2) | -0.0833
DDX52 C536 (UniProt Q9Y2R4) | 0.566
